# Laboratory results from PubChem BioAssay.
# Activity calls are given as the source filed them. Unless noted, how the calls were made is not given here.
# Assays:
# [1] = inhibition of Brca1/Bard1 split-luciferase complementation, confirmation, counter-screen for Mdm2/MdmX interaction inhibitor project, luminescence, single concentration (AID 504668); details: Brca1/Bard1 bimolecular luciferase complementation counterscreen, at 8 µM, stronger effect = higher value
# PEG-3 [2] = target: PEG-3 (UniProt Q6IN02); assay: Peg3 promoter luciferase inhibitors, potency, dose response, cell-based, HeLa, CREF/GAPDH counter-screen panel (AID 624167); details: CREF/GAPDH counter-screens; HeLa PEG-Prom luciferase reporter, overnight, run 1, dose range 1, at 100 µM (top of the series) unless noted
# PEG-3 [3] = target: PEG-3 (UniProt Q6IN02); assay: as above; details: CREF/GAPDH counter-screens; HeLa PEG-Prom luciferase reporter, overnight, run 2, dose range 1, at 100 µM (top of the series) unless noted
# Rat fibroblasts (CREF) [4] = assay: as above; details: CREF/GAPDH counter-screens; run 1, dose range 1, at 100 µM (top of the series)
# Rat fibroblasts (CREF) [5] = assay: as above; details: CREF/GAPDH counter-screens; run 2, dose range 1, at 100 µM (top of the series)
# [6] = target: Tumor necrosis factor receptor superfamily member 10B (Homo sapiens) (UniProt O14763); assay: caspase-8 TRAIL sensitization, hit retest, confirmation, cell-based, NB7+caspase-8, with/without TRAIL, luminescence panel (AID 651596; in the data active means activity above about 50%); details: NB7 neuroblastoma + caspase-8, TRAIL sensitization, luminescence viability, with TRAIL, mean of runs, at 10 µM, stronger effect = higher value
# [7] = as above; details: NB7 neuroblastoma + caspase-8, without TRAIL, luminescence viability, without TRAIL, mean of runs, at 10 µM
# [8] = inhibitors of PAF-induced NFkB signaling in CF airway cells, dose response, cell-based, uHTS hits, panel, cytotoxicity readout (AID 624344); details: CF bronchial epithelial cells, PAF-induced NFkB reporter inhibition, with PAF, run 1; at 79 µM (top of the series) unless noted
# [9] = as above; details: CF bronchial epithelial cells, PAF-induced NFkB reporter inhibition, with PAF, run 2; at 79 µM (top of the series) unless noted
# Chain of PEG-3 (Q6IN02 whole entry, looked up): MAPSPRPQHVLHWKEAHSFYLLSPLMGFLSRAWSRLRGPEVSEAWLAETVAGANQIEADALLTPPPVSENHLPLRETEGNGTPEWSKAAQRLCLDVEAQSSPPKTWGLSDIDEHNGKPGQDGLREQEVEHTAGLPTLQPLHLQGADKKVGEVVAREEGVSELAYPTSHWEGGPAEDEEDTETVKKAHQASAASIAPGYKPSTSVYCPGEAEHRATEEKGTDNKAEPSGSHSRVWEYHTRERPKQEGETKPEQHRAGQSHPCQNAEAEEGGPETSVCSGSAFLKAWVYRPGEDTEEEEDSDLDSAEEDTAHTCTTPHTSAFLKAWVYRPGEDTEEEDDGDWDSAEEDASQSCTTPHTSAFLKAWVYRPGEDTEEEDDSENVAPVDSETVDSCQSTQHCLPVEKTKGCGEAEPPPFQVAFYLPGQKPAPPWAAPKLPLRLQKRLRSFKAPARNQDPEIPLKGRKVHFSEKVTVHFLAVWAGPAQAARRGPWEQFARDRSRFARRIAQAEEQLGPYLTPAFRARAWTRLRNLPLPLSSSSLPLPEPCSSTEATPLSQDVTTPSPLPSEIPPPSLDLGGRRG
# Chain of Tumor necrosis factor receptor superfamily member 10B (Homo sapiens) (O14763 whole entry, looked up): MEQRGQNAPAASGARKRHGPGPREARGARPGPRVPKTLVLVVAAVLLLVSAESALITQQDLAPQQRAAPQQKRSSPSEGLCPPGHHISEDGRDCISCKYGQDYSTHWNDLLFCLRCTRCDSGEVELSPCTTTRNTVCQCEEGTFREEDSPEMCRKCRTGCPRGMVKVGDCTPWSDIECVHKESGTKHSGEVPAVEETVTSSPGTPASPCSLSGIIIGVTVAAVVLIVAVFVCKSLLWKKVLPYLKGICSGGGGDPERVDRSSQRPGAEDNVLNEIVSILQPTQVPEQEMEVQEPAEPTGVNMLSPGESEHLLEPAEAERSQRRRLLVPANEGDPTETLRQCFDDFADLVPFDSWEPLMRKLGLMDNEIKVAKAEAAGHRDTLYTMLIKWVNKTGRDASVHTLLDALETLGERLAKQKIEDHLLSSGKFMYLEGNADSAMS
SMILES,inhibition [1],inhibition (PEG-3 [2]),inhibition (PEG-3 [3]),inhibition (Rat fibroblasts (CREF) [4]),inhibition (Rat fibroblasts (CREF) [5]),activity [6],activity [7],inhibition [8],inhibition [9]
Cc1cc(C)cc(NC(=O)CSc2ccc(-c3ccccn3)nn2)c1,31.7% (active),–,–,–,–,–,–,–,–
O=C(NC1=NCCS1)C1COc2ccccc2O1 (stereo not given),34% (active),96.4%,97.6%,86.9%,87.4%,–,–,–,–
Cc1cc(NC(c2ccc(Cl)cc2)c2ccc3cccnc3c2O)no1 (stereo not given),27.4% (active),37.1%,87.1%,37.2%,44.8%,–,–,–,–
Cc1ccc2nc(-c3ccccc3)cn2c1,32.2% (active),97.5%,99%,100%,99.1%,94%,93.9%,–,–
c1cc2[nH]snc2c2nc(C3CC3)nc12,26.4% (active),–,–,–,–,–,–,101%,118%
O=C(/C=C/c1cccc([N+](=O)[O-])c1)n1cnc2ccccc21,24.6% (active),–,–,–,–,–,–,102%,111%
C=CCc1cccc(/C=N/NC(=O)C(C)Nc2cccc(C)c2)c1O (stereo not given),34.9% (active),60.8%,62%,39.7%,47.8%,–,–,–,–
COc1ccc(-c2cn[nH]c2-c2ccc(O)cc2O)cc1,25.3% (active),–,–,–,–,–,–,104%,112%
Cc1ccc(C(=O)Nc2cc3ccccc3oc2=O)cc1,31.8% (active),84.5%,78.7%,84.6%,87.1%,–,–,–,–
Cc1nc2cc(-c3ccccc3)sc2c(=O)n1N,30% (active),102%,97.8%,93.7%,92%,73.1%,73.6%,–,–
CCC(C)Oc1cc(-c2ccnc(Nc3cccc(Cl)c3)n2)ccn1 (stereo not given),25.4% (active),–,–,–,–,–,–,102%,117%
COc1ccc(Cc2nnc(SCc3ccc([N+](=O)[O-])cc3)o2)cc1,28.9% (active),–,–,–,–,–,–,113%,97.4%
CCn1c(Oc2ccccc2F)nc2c1c(=O)n(C)c(=O)n2C,23.1% (active),–,–,–,–,–,–,113%,96.5%
C=CCn1c(COc2ccccc2)nnc1SC(C)C(=O)N/N=C/c1cc(Cl)ccc1O (stereo not given),30.6% (active),64%,86%,37.9%,43.9%,–,–,–,–
COc1cccc(/C=N/NC(=O)c2c(C)nc3ccc(Cl)cn23)c1O,34.5% (active),59.6%,61.9%,44.7%,46.7%,–,–,–,–
COc1cccc(-c2nnc3sc(C4CCCCC4)nn23)c1,25% (active),–,–,–,–,–,–,111%,104%

SMILES,inhibition [1],inhibition (PEG-3 [2]),inhibition (PEG-3 [3]),inhibition (Rat fibroblasts (CREF) [4]),inhibition (Rat fibroblasts (CREF) [5]),activity [6],activity [7],inhibition [8],inhibition [9]
O=C(NCCc1ccccc1)c1ccc2c(c1)OCCO2,27.8% (active),94.6%,97.9%,99%,98.4%,89.7%,90.2%,–,–
Cn1c(Oc2ccc(Cl)cc2)c(C=O)c2ccccc21,34.4% (active),–,–,–,–,–,–,104%,109%
COc1ccc(-c2cncnc2-c2ccc(OC)cc2O)cc1,27.2% (active),–,–,–,–,–,–,101%,93.5%
c1ccc(-c2noc(-c3ccc4c(c3)OCO4)n2)nc1,29.3% (active),91.3%,94.5%,95.9%,95.7%,93.2%,93.7%,–,–
O=C(N/N=C\c1c(O)ccc2ccccc12)c1ccc(Cn2cccn2)o1,24.8% (active),84.9%,75.1%,51.2%,41.5%,–,–,–,–
Cc1ccc(-c2nnc(SCC(=O)Nc3ccccc3F)o2)cc1,32.6% (active),98.6%,94.7%,97.2%,97.2%,83%,83.2%,–,–
O=C(Nc1ccc([N+](=O)[O-])cc1)C(=O)Nc1cccc(C(=O)O)c1,31% (active),92.5%,95%,97.5%,96.8%,–,–,–,–
COC(=O)Cc1[nH]n(-c2nc3ccccc3s2)c(=O)c1C(C)=Nc1ccc(C)cc1,32.2% (active),80.3%,83.8%,78.5%,80.2%,–,–,–,–
CC(=O)c1cccc(NC(=O)Nc2cccnc2)c1,27.6% (active),–,–,–,–,–,–,119%,93.2%
COC(=O)c1nn(-c2ccc3c(c2)CCN3C(C)=O)cc1O,31% (active),96.2%,97.9%,99.1%,99.2%,86.6%,85.3%,–,–
COC1(OC)C=CC(=O)C=C1NC(=O)c1ccccc1OC(C)=O,35.6% (active),–,–,–,–,–,–,101%,113%
CCC(=O)NC(c1ccc(C)cc1)c1ccc2cccnc2c1O (stereo not given),23.7% (active),-12.7%,50.5%,16.7%,31.4%,–,–,–,–
CN(C(=O)OC(C)(C)C)c1ccc(-c2nc3ccccc3s2)cc1,24.8% (active),96.5%,98.2%,–,–,92.6%,91.2%,–,–
O=C(CCSc1nc2ccccc2s1)N/N=C/c1c(O)ccc2ccccc12,31.6% (active),58.9%,82.3%,40.6%,38%,–,–,–,–
COc1ccc(C(=O)CN2C(=O)c3ccccc3S2(=O)=O)cc1,25.5% (active),99.1%,97.6%,96.6%,97.6%,70.2%,70.8%,–,–
Cc1cc(C(=O)COC(=O)c2ccccc2O)c(C)n1CC1CCCO1 (stereo not given),35.8% (active),99.1%,101%,99.6%,99.2%,91.2%,88.9%,–,–
